Rows were chosen to be rich in hits. Some 19% of all compounds tested hit in one or more screens of this group.
HT1080-NT tox: qHTS for induction of synthetic lethality in tumor cells producing 2HG: qHTS for the HT-1080-NT fibrosarcoma cell line; HT-1080-NT fibrosarcoma viability, CellTiter-Glo ATP luminescence, 48 h; Potency, µM (highest dose often 46.1 µM), most hits filed as cytotoxic; 1.6% of 360,000 active;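 note: NT is the 2HG producing partner of a matched IDH1 knockdown line; nearly all actives have a fitted effect of over 55% in size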
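Viability of the 2HG-overproducing fibrosarcoma line after 48 hours of compound exposure at 37 degrees C was determined by luminescence with CellTiter-Glo, and concentration-effect curves were then fitted and categorized.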
TDP1 cell CPT: qHTS for Inhibitors of human tyrosyl-DNA phosphodiesterase 1 (TDP1): qHTS in cells in presence of CPT; chicken DT40 Tdp1-/-;hTDP1 cells + 20 nM CPT, ATP luminescence, 48 h; 12% of 420,000 active; Potency, µM (doses to about 46.2 µM), actives largely listed as inhibitors; note: nearly all actives have a fitted effect of over 55% in size
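Chicken DT40 Tdp1-/- cells complemented with human TDP1, 400 cells/well, exposed to compounds plus 20 nM camptothecin for at least 48 h at 37 C; viability read as ATP content by CellTiter-Glo luminescence.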
HT1080 IDH1KD tx: qHTS for induction of synthetic lethality in tumor cells producing 2HG: qHTS for the HT-1080-IDH1KD cell line; HT-1080 IDH1 knockdown viability, ATP luminescence, 48 h; AID 686971, 2013; Potency, µM (titrated, usually from 46.1 µM), actives largely listed as cytotoxic; 2% of 360,000 active
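Viability of IDH1-knockdown HT-1080 fibrosarcoma cells was assessed by CellTiter-Glo after 48 h at 37 °C with titrated compound; concentration-effect curves were classified by fit quality and response size.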
IL-1B inflam inh: qHTS for Inhibitors of Inflammasome Signaling: IL-1-beta AlphaLISA Primary Screen. activity change, % at 57.5 µM. THP-1 LPS/ATP IL-1B secretion, AlphaLISA, 16 h; stronger effect = lower value. AID 743279, 2014. 4.7% of 360,000 active; in the data active = activity change below about -50%; inconclusive = mostly about -30% to -49%
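THP-1 cells pretreated 1 hr with compounds (up to 57.5 uM final), then stimulated with LPS (250 ng/mL final) plus ATP (1.25 mM final); secreted IL-1B measured by AlphaLISA after 16 hr, decreased signal indicating inhibition.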
TDP1 cell noCPT: qHTS for Inhibitors of human tyrosyl-DNA phosphodiesterase 1 (TDP1): qHTS in cells in absence of CPT; 15% of 420,000 active; Potency, µM (doses to about 46.2 µM), usual class: inhibitors; DT40 Tdp1-/- hTDP1 cells, no CPT, ATP luminescence, 48 h; AID 686978, 2013; note: nearly all actives have a fitted effect of over 55% in size
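Chicken DT40 Tdp1-/- cells complemented with human TDP1, screened without camptothecin (DMSO vehicle only), 400 cells/well. Compounds pin-transferred, cells incubated at 37 °C for at least 48 hr. Growth read as ATP-dependent luminescence (CellTiter-Glo, 30 min at RT).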
Each line names hits and unclear results; the compound was inactive in the other large screens; ! = not active in a repeat. Unless noted, calls come from the whole dose curve; as a rule, active = well fitted curve in the direction sought with a large enough effect; inconclusive = small, poorly fitted or top-dose-only effect, or another doubt; inactive = no such curve, though single readings can be large; an effect the other way counts as inactive or inconclusive.

CC(CC(=O)N1CCN(c2cccc(Cl)c2)CC1)S(=O)(=O)c1ccc2c(c1)NC(=O)CO2 (stereo not drawn)	TDP1 cell CPT 4.1µM, TDP1 cell noCPT 2.3µM
COc1ccccc1NC(=O)c1nnn(Cc2ccccc2)c1NC(=O)C(F)(F)F	TDP1 cell CPT inconclusive, TDP1 cell noCPT 29.1µM
O=C(NCc1ccccc1)c1ccc(Cl)c(S(=O)(=O)N2CCCC2)c1	IL-1B inflam inh inconclusive, TDP1 cell noCPT 18µM
FC(F)(F)c1cccc(N2CCN(C3CC4CCC3C4)CC2)c1 (stereo not drawn)	HT1080 IDH1KD tx inconclusive, TDP1 cell noCPT inconclusive
COc1cc(C)ccc1OCc1cc(C(=O)N(Cc2nccn2C)C(C)C)no1	none
CC(C)C1C(=O)N(Cc2cn(CCC3OCCO3)nn2)CCS(=O)(=O)N1Cc1ccc(-c2ccc(Cl)cc2)cc1 (stereo not drawn)	HT1080-NT tox 18µM, TDP1 cell CPT 3.3µM, HT1080 IDH1KD tx inconclusive, IL-1B inflam inh inconclusive, TDP1 cell noCPT 4.1µM
CCCCC(=O)NC(c1cccc([N+](=O)[O-])c1)c1c(OC(C)=O)ccc2ccccc12 (stereo not drawn)	TDP1 cell CPT inconclusive, HT1080 IDH1KD tx inconclusive, TDP1 cell noCPT inconclusive
CN=c1sc2c(n1C)C(=O)c1ccccc1C2=O	HT1080-NT tox 18.4µM, TDP1 cell CPT 4.11µM, HT1080 IDH1KD tx inconclusive, IL-1B inflam inh inconclusive, TDP1 cell noCPT 5.8µM
CN(C(=O)c1ccc(NC(=O)C2CCCN(C(=O)OC(C)(C)C)C2)cc1)C1CCCCC1 (stereo not drawn)	TDP1 cell CPT inconclusive, TDP1 cell noCPT inconclusive
NC(=O)C1(N2CCCCC2)CCN(C(=S)Nc2ccc(S(N)(=O)=O)cc2)CC1	none
CC[C@H](/C=C/[C@@H](C)[C@H]1CC[C@H]2C3CC=C4C[C@@H](O)CC[C@]4(C)C3CC[C@]12C)C(C)C (stereo partly drawn)	none (no result: HT1080-NT tox, HT1080 IDH1KD tx, IL-1B inflam inh)
ClC(=Nc1cccc2ccccc12)N(c1ccccc1)c1ccccc1	TDP1 cell CPT 17.8µM, TDP1 cell noCPT 11.2µM (no result: HT1080-NT tox, HT1080 IDH1KD tx, IL-1B inflam inh)
O=C(N/N=C/c1cccc(C(F)(F)F)c1)c1ccc(O)cc1	IL-1B inflam inh -81
CC(=O)Nc1ccc(S(=O)(=O)Oc2ccc(N3C(=O)C4CCCCC4C3=O)cc2)cc1 (stereo not drawn)	TDP1 cell CPT 16µM, TDP1 cell noCPT 18µM
O=C(CN1C(=O)c2ccccc2C1=O)OCC(=O)N1CCCCC1	none
COc1ccc(OCCn2c(C3CC(=O)N(c4ccc(F)cc4)C3)nc3ccccc32)cc1 (stereo not drawn)	TDP1 cell CPT 16.4µM, TDP1 cell noCPT 18.4µM (no result: HT1080-NT tox, HT1080 IDH1KD tx, IL-1B inflam inh)
C=C1C=C(C)n2ncc(C(=O)Nc3cccc4cnccc34)c2N1	TDP1 cell CPT 16µM, TDP1 cell noCPT 11µM (no result: HT1080-NT tox, HT1080 IDH1KD tx, IL-1B inflam inh)
C=CC[n+]1c(C)csc1Nc1ccc(C)cc1	TDP1 cell noCPT inconclusive
CC(=O)OCn1ncc(N2CCOCC2)c(Br)c1=O	TDP1 cell CPT inconclusive, TDP1 cell noCPT inconclusive
Cc1cc(C=O)c(C)n1-c1ccc(N2CCCCC2)c([N+](=O)[O-])c1	TDP1 cell CPT 8.2µM, IL-1B inflam inh inconclusive, TDP1 cell noCPT 21µM
Cc1cc(NC(=O)CSc2nnc(-c3ccoc3C)o2)no1	HT1080-NT tox 11µM, TDP1 cell CPT inconclusive, HT1080 IDH1KD tx 6.3µM, TDP1 cell noCPT inconclusive
COCCN1C(=O)N(c2cccc(C)c2)C(=O)C1CC(=O)Nc1cc(OC)cc(OC)c1 (stereo not drawn)	none
CCOC(=O)[C@]12CCC=C1N(Cc1ccco1)C(=O)[C@H](CC(=O)NCCCN1CCCC1=O)C2	none
CSc1ccc(S(=O)(=O)NCC(=O)OCC(=O)N2CCCC2=O)cc1[N+](=O)[O-]	TDP1 cell CPT inconclusive, IL-1B inflam inh -96, TDP1 cell noCPT inconclusive
CCCn1c(=O)c2c(nc3n2CCCN3Cc2ccccc2)n(C)c1=O	TDP1 cell CPT inconclusive
CCN1CCN(CCCNC(=O)c2ccc3c(c2)NC(=O)/C(=C\c2cccc(C)c2)S3)CC1	HT1080-NT tox inconclusive, TDP1 cell CPT 16.4µM, IL-1B inflam inh -86.7, TDP1 cell noCPT inconclusive
CC(Cl)=CCn1c(NCCc2ccccc2)nc2c1c(=O)n(C)c(=O)n2C	TDP1 cell CPT 1.5µM, TDP1 cell noCPT 1.5µM
Cc1nc(CSc2ccc(Br)cc2)cs1	none
CCOC(=O)c1cccc(NC(=O)c2cc3sccc3n2C)c1	TDP1 cell CPT inconclusive, HT1080 IDH1KD tx inconclusive, TDP1 cell noCPT 21µM
CC(O)CNc1nc2c(c(=O)n(Cc3ccc(Cl)c(Cl)c3)c(=O)n2C)n1C (stereo not drawn)	TDP1 cell CPT inconclusive, IL-1B inflam inh inconclusive, TDP1 cell noCPT inconclusive
Cc1c(C#N)c(NC(=O)CCl)n(Cc2ccc(F)cc2)c1C	HT1080-NT tox inconclusive, TDP1 cell CPT 5.17µM, HT1080 IDH1KD tx inconclusive, IL-1B inflam inh -76.5, TDP1 cell noCPT 5.8µM
CCCCC(CC)CN1CN(CC(CC)CCCC)CC(C)(N)C1 (stereo not drawn)	TDP1 cell CPT 0.16µM, TDP1 cell noCPT 0.23µM
CC(C)Cn1c(=O)c2ccccc2n2c(CCC(=O)N3CCN(c4ccccc4F)CC3)nnc12	TDP1 cell CPT 23.1µM, TDP1 cell noCPT 23.1µM (no result: HT1080-NT tox, HT1080 IDH1KD tx, IL-1B inflam inh)
Cc1ccc(NC(=O)C(=O)NCCN2CCN(C(=O)C(c3ccccc3)c3ccccc3)CC2)cc1	TDP1 cell CPT 18µM, IL-1B inflam inh inconclusive, TDP1 cell noCPT 18µM
Cc1ccc2cc3c(NC(=O)c4ccco4)nn(C)c3nc2c1	TDP1 cell noCPT inconclusive
CC(=O)c1ccccc1NC(=O)CN1C(=O)NC2(CCCCCCC2)C1=O	none
Cc1cccc(NC(=O)CN(C)S(=O)(=O)c2cccc3cccnc23)c1	TDP1 cell CPT inconclusive
